Screening data from PubChem.
This is a sample that favours compounds with a hit; in the whole collection about 5% have one here.
CHT inh: inhibits the human high affinity choline transporter; Q9GZV3; CHT-expressing cells, membrane potential dye, choline response; active compounds read low; B-score at 10 µM; 0.86% of 310,000 active; AID 488975;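 active means B-score over 3 SD under the library average, and starting fluorescence ratio not unusually high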;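 further: choline stimulus applied at its EC90 after an EC20 pre-addition; B-score computed on integrated fluorescence ratio after choline addition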
Target sequence (Q9GZV3 whole entry, looked up): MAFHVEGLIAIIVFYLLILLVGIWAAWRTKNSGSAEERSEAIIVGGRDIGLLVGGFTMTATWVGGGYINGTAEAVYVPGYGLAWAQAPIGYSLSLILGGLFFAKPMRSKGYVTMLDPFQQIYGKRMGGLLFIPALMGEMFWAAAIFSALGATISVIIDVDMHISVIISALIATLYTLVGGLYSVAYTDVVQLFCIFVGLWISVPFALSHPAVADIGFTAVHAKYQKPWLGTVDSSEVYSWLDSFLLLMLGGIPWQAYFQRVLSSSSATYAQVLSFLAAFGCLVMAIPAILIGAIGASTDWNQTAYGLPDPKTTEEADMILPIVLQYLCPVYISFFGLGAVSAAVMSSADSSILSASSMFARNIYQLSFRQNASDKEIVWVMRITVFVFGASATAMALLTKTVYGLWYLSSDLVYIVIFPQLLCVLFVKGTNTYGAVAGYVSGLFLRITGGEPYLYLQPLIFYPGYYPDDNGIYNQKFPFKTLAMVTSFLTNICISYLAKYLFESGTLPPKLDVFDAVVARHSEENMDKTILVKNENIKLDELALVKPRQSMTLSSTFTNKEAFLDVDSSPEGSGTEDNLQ
ALR inh: blocks human ALR sulfhydryl oxidase activity | 3.8% of 290,000 active | AID 485317 | inhibition, % (test concentration not listed) | purified ALR, DTT oxidation, H2O2 HRP-luminol luminescence | P55789;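 active means mean replicate inhibition above about 79%, with every replicate also reaching it, limit read from the data; inconclusive means only one of the two criteria met; inactive means mean below limit and not every replicate reaching it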
CHT PAM: allosterically activates the human high affinity choline transporter; B-score at 10 µM; 0.49% of 310,000 active; Q9GZV3; CHT-expressing cells, membrane potential dye, choline EC20; active compounds read high; LV-AA mutant CHT in HEK293 cells; AID 488977;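 active means initial fluorescence not abnormally high and integrated response B-score, plate-corrected, over 3 SD above library mean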
AI-2 QS modul: modulators of Vibrio harveyi AI-2 quorum sensing system; activity change, % at 7.5 µM; 0.4% of 300,000 active; Vibrio harveyi JMH597 AI-2 luminescence/OD600 ratio, 9 h; active compounds read low; strain lacks LuxN and CqsS sensors; 0 = neutral-control median; AID 2094; in the data active means activity change below about -75%, passing the limit was not always enough; inconclusive means no clear call, values can overlap the other calls;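 further: luminescence divided by OD600 gain over 9 h not by final OD600 alone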
PREPL inhibitor: inhibits the human prolyl oligopeptidase-like enzyme. 0.68% of 320,000 active. inhibition, % at 5.96 µM. Q4J6C6. AID 2751. recombinant PREPL, fluorescence polarization activity-based probe; in the data active means inhibition above about 43%
JMH597 growth rt: retest: blocks Vibrio harveyi JMH597 growth. AID 2726. shares compounds with AI-2 QS modul. OD600 absorbance, 9 h; lacks LuxN and CqsS sensors. growth inhibition, % at 7.5 µM. 1% of 750 active;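 active means every replicate shows growth inhibition above 50%; inconclusive means at least half, but not all, replicates pass that cutoff; inactive means fewer than half of replicates pass it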
BB721 const-QS lum: retest counter-screen: lowers luminescence of constitutive-QS Vibrio harveyi BB721 | shares compounds with AI-2 QS modul | 9 h | inhibition, % at 7.5 µM | 95% of 750 active;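 active means inhibition above about 80% in every replicate, not just on average, limit read from the data; inconclusive means at least half of replicates past the limit, but not all; inactive means fewer than half of replicates past the limit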
BB721 growth: retest: blocks Vibrio harveyi BB721 growth. shares compounds with AI-2 QS modul. OD600 absorbance, 9 h. growth inhibition, % at 7.5 µM. 3% of 750 active;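 active means every replicate shows growth inhibition above 50%; inconclusive means at least half but not all replicates above 50% inhibition; inactive means under half of replicates above 50% inhibition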
JMH597 AI-2 mod: Vibrio harveyi AI-2 signaling luminescence modulation – JMH597 strain, confirmation; shares compounds with AI-2 QS modul; Vibrio harveyi JMH597 AI-2 quorum sensing luminescence, 9 h; luxN and CqsS knockout, AI-2 only; inhibition, % at 7.5 µM; 97% of 750 active; AID 2736;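 active means every replicate shows more than 75% inhibition of signal versus neutral control wells; inconclusive means half to three quarters of replicates exceed 75% inhibition; inactive means fewer than half of replicates exceed 75% inhibition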
A number is an active result; - = inactive; ? = inconclusive; . = no result shown.

SMILES | CHT inh | ALR inh | CHT PAM | AI-2 QS modul | PREPL inhibitor | JMH597 growth rt | BB721 const-QS lum | BB721 growth | JMH597 AI-2 mod
CCOc1ccc(NC(=O)CCN2CCN(c3ccccc3)CC2)cc1 | - | - | - | - | - | . | . | . | .
Cc1ccc(C(=O)CCC(=O)Nc2cccc(C)c2)cc1 | - | - | - | -89 | . | - | 96 | - | 97
Fc1ccc(OCc2cc(-c3ccccc3)no2)cc1 | - | - | - | -95 | - | - | 98 | - | 98
O=C(CN1C(=O)c2ccccc2C1=O)Nc1cccnc1 | - | - | - | -82 | - | - | 93 | - | 94
C=CCn1c(CCNC(=O)c2ccc(Cl)c(Cl)c2)nnc1SCCOc1ccc(OC)cc1 | - | - | - | -84 | - | - | 90 | - | 94
O=c1cc(-c2ccc(O)cc2)oc2ccccc12 | - | - | - | - | - | . | . | . | .
O=C(CSCc1nc2ccccc2[nH]1)Nc1ccc(Oc2ccccc2)cc1 | - | - | - | - | - | . | . | . | .
CC(C)(C)NC(=O)CN(Cc1ccco1)C(=O)CCC(=O)Nc1nccs1 | - | - | - | . | - | . | . | . | .
Cc1cc(NC(=O)Cn2c(C)nc3ccccc3c2=O)ccc1Br | - | . | - | -87 | - | - | 99 | - | 99
CCc1ccc(S(=O)(=O)Nc2ccc(Br)cn2)cc1 | - | - | - | ? | - | - | - | - | 95
CC(Nc1nc(-c2ccncc2)nc2ccccc12)c1ccccc1 (centres undefined) | - | . | - | - | - | . | . | . | .
O=C(NCCc1c[nH]c2ccccc12)c1ccc(Cl)cc1 | - | - | - | -85 | - | - | 93 | - | 95
COC(=O)/C(=C1/Oc2cc(C)oc(=O)c2S1)C(F)(F)F | - | - | - | ? | - | - | 91 | 63 | 93
Cc1ccc(-c2ccc(/C=N/NC(N)=S)o2)cc1 | - | - | - | -87 | - | - | 90 | ? | 92
Cc1c(Cl)cccc1Nc1nc(N)nc(CSC(=S)N2CCOCC2)n1 | - | - | - | - | - | . | . | . | .
O=C(CN1C(=O)c2ccccc2C1=O)Nc1cccc([N+](=O)[O-])c1 | - | - | - | -95 | - | - | 99 | - | 99
O=C(COc1cccc(C(F)(F)F)c1)Nc1ccc2[nH]ncc2c1 | - | - | - | -79 | - | - | 87 | - | 91
CC1CCN(C(=O)c2cc(-c3ccccc3O)on2)CC1 | - | - | - | -84 | - | - | 95 | - | 96
O=C1C2C3C=CC(C3)C2C(=O)N1Cc1ccccc1 (centres undefined) | - | - | - | - | - | . | . | . | .
Cc1[nH]c(C)c2c(=O)[nH]ncc12 | - | - | - | - | - | . | . | . | .
COc1ccc(CC(=O)O/N=C(\N)c2ccccn2)cc1 | - | - | - | ? | - | - | 84 | - | 88
Cc1cccc(NC(=O)CN2C(=O)NC(C)(c3ccc4c(c3)OCO4)C2=O)c1 (centres undefined) | - | - | - | -87 | - | - | 88 | - | 92
O/N=C/Cc1[nH]c2ccccc2c1-c1ccccc1 | - | - | - | -96 | - | - | 95 | - | 99
O=C(O)c1cccc([N+](=O)[O-])c1C(=O)Nc1cccc2ccccc12 | - | . | - | - | - | . | . | . | .
Cc1nnc(NC(=O)CCNC(=O)c2ccccc2Cl)s1 | - | - | - | - | - | . | . | . | .
SMILES | CHT inh | ALR inh | CHT PAM | AI-2 QS modul | PREPL inhibitor | JMH597 growth rt | BB721 const-QS lum | BB721 growth | JMH597 AI-2 mod
CC(C)(C)c1ccc(NC(=O)c2ccc(=O)[nH]n2)cc1 | - | - | - | - | - | . | . | . | .
CCNC(=O)C(C)Sc1ccc(Cl)cc1 (centres undefined) | - | - | - | - | - | . | . | . | .
O=C(COc1nncc2ccccc12)Nc1ccc(F)c(F)c1 | - | - | - | -96 | - | - | 99 | - | 99
CCCc1cc(C(=O)Nc2sc(C)c(CC)c2C#N)no1 | - | . | - | - | - | . | . | . | .
CN(C)S(=O)(=O)c1ccc(NC(=O)C2COc3ccccc3O2)cc1 (centres undefined) | - | . | - | -89 | - | - | 96 | - | 98
COc1ccc(/C(N)=N/OC(=O)Cc2ccc(C)cc2)cc1 | - | - | - | -91 | - | - | 95 | - | 97
O=C(N/N=C/c1cc(Br)c(O)c(Br)c1)c1cc2c(ccc3ccccc32)o1 | - | - | - | - | . | . | . | . | .
O=C(Cc1ccc2c(c1)CCCC2)Nc1ccc2ccccc2c1 | - | - | - | - | - | . | . | . | .
CC1CC(=O)N(CC(=O)Nc2ccc(Br)cc2)c2ccccc2S1(=O)=O (centres undefined) | - | - | - | -83 | - | - | 96 | - | 97
CCC1(c2ccccc2)NC(=O)N(CC(=O)Nc2ccc3c(c2)OCO3)C1=O (centres undefined) | - | - | - | -93 | - | - | 96 | - | 97
Cc1[nH]c2ccccc2c1C(=O)COc1ccccc1F | - | - | - | . | - | . | . | . | .
Cc1ccsc1C(=O)NCCc1c[nH]c2ccccc12 | - | - | - | -82 | - | - | 92 | - | 94
O=C(CNC(=O)c1ccccc1)N/N=C/c1ccccc1Cl | - | - | - | -90 | - | - | 96 | - | 97
CCc1ccc(S(=O)(=O)Nc2ccccn2)cc1 | - | - | - | . | - | . | . | . | .
CCc1cc(=O)oc2c(C)c(OCC(=O)NC3CC(C)(C)NC(C)(C)C3)ccc12 | - | - | - | - | - | . | . | . | .
Cc1ccccc1-n1ccnc1SCC(=O)Nc1cccc(S(=O)(=O)NC2=NCCC2)c1 | . | - | . | . | - | . | . | . | .
O=C(CN1C(=O)NC2(CCOc3ccccc32)C1=O)Nc1cccc(Cl)c1 (centres undefined) | - | - | - | -93 | - | - | 96 | - | 98
COc1cc(C(=O)NCC(=O)OC(C)C(=O)Nc2ncc(Cl)cc2Cl)cc(OC)c1OC (centres undefined) | - | - | - | - | - | . | . | . | .
O=C(COC(=O)c1c[nH]c2ccccc12)Nc1cccc(F)c1 | . | - | . | . | - | . | . | . | .
CN(C)CCCn1c(=S)[nH]c2ccccc2c1=O | - | - | - | - | - | . | . | . | .
Cn1cc([N+](=O)[O-])c(C(=O)Nc2nccs2)n1 | - | - | - | - | - | . | . | . | .
O=C(NNc1nc2cc3c(cc2s1)OCO3)c1ccccc1 | - | 99 | - | -91 | - | - | 98 | - | 98
CN(CC(=O)Nc1ccc(Cl)c(C(F)(F)F)c1)C(=O)c1cccs1 | - | - | - | -89 | - | - | 98 | - | 98
O=C(NCCc1c[nH]c2ccccc12)c1ccc(F)cc1F | - | . | - | -82 | - | - | 95 | - | 97
O=C(NC1CC1)C1CCN(c2ncnc3c2sc2cccc(F)c23)CC1 | - | - | - | - | - | . | . | . | .
CCOC(=O)c1c(NC(=O)C2C3C=CC(C3)C2C(=O)O)sc2c1CCCC2 (centres undefined) | - | - | - | - | - | . | . | . | .
CCOC(=O)C1(CCOc2ccccc2)CCN(Cc2ccncc2)CC1 | - | - | - | - | - | . | . | . | .
